Assay results as given in the supplement of paper PMC12632987.
Whole data set: some 4,500 sequences, median “median log2 fold change of GCK-ALFA target abundance (FLAG IP / Myc IP barcode read proportion)” near 0.078, cut for the lowest 2% near -0.6. Shown is part of a subset that was picked to be rich in the lowest values.

B1: GBRAP_166_4935 (protein)
chain: SLEKIYEETKKKVIELAKKALTADEEERIDLAIEIEELLKEAKEKGLTPEQLKEILLEALKELEEDPEVAEFLLRMILAASEMDEELQDVILEALEEFKK
B2: GBRAP_128_3437 (protein)
chain: AQEELLQEALELLDEIVESDVETAAELAKQLAELLGQLDEESRDEVVEYFEEKAKELTEEKLEAVADALREQVPQLDADTANAVNEMIVILGEQILELEE
B3: GBRAP_160_4322 (protein)
chain: KEELEELEKRIKEIAEEAKKMIKGQSAEEKITIVKVALGDIILEVESNPAVSDELEDKVAEIADAAEAYLDAHPDLSEEEVIALLEEAVKKILELIKEEK
B4: GBRAP_137_3640 (protein)
chain: MKVTIRVERHEDLVEITITVDDPEKAEEVAELITDLAVAHGALAISVEIKEDGTLEAVIWVPVERAEALIAAIVDALQSKFGATVTVEDLDTGEVRTYTP
B5: GBRAP_184_5202 (protein)
chain: AIVERTIEFENEEELKEKLKELLEELKGFKGTVYIHVEAPEITEEMAKLLIEFVKEIKENGYATEIIVDIEGEVSEEVRDLLLDEFAKIGAKVVIALSEE
B6: GBRAP_11_2682 (protein)
chain: RKEALERAAELAERAAELAERLLEEGVDNEELLEELRRALEELRRLVKEHLDEAHRTLVEIAEEELEEALADPENAAAHIERLLAAARVLRYNLEEELEE
B7: GBRAP_125_3139 (protein)
chain: MKAELLALAEALARALGYSEEEIAELRRLGEAHDPAQTIIAILLAEGFEELAELAREVLPKLTPEEIAELRALAESLRDKSREELRAALLAKLKELKAKQ
B8: GBRAP_128_3300 (protein)
chain: MDPALRAEVEALVETIRTGDPAARRAAAEALAALMGSVNDEDAEAIADIIEAAIPELSAEALEILADVLDAARPQLTPEKAALAADVASAALLAAEELAE
B9: GBRAP_52_6059 (protein)
chain: MEERIEELARRIAEAIAAGDLERALELLRRAIKELSVEEIRRMLELAAERVAKLGEEAHERFVELLEEAEELMKEAGISEEEAELIVGDAEAALARAVAA
B10: GBRAP_52_6153 (protein)
chain: ARERAREYAEAFVAAVKAGDEERARAIMEEIAATLNDEEIELFLEEVARLVEGLTPEERERVVEAVLEFEDIAVAAGHDEELLSYHTARVAGAAYDALQK
B11: GBRAP_52_6154 (protein)
chain: MEERAREYAERFVAAVKAGDEEEARAIMEEIAATLDDEEIALFLEHVAELVAGLSPEDRERVVEAVLEFEDIAEAAGHDPELLSYHTARVAGAAYAALQA
B12: GBRAP_52_6151 (protein)
chain: AAARAAAYAREFVAAVRAGDEEKARAIMKEIAATLDDEEIALFLREVARLVAGLSPEDRERVVEAVLEFEDIAVAAGHDEDILSYETARVAGAAYEALQR
B13: GBRAP_64_6479 (protein)
chain: NEEIEELLEELLEAARRLLALFERENPELAPEAQEIVDLLEEAKTASLEERLDLVLEVTDRLHALLRDPRVTPEQRDALLEALDLAMALAALLAEEVEKE
B14: GBRAP_80_6846 (protein)
chain: AAARLAAELAALKALLPEVAEDAKEAVALARELGVPDADIADYLAALNELAKLDPELAAALLKELLADLREEKAEGDSENALAVVRGYTGEALMEAEELE
B15: GBRAP_80_6856 (protein)
chain: AAAALAAALAALKALLPEVAEDAKEIVEIARELGVPDADIADLMEALAELAKVDPELAAELIKELLEELKEEKERGDAERALAVVRGYAGEALMLAEELE
B16: GBRAP_80_6848 (protein)
chain: AEERLAAALAALEALLPEVAEEARELVALARELGVPDEEIAAFLEALNELAKLDPELAAELIREALEDMKELKEEGDSENALAVVRGYTGDALMAAEELE
B17: GBRAP_166_4906 (protein)
chain: MKEEKIEELIERAEELIEELKEADEEEALELLIEIGEVLRELKELGASEEEILELVRRTLEAVKERGLSVRVAAGIIAEVADFDEEMREKLDEIAREVEA
B18: GBRAP_78_6635 (protein)
chain: EVEELIDKALEKVSEAAKAALKLPLDLRAEVLDELSDAAVELVEAEEGEDKEEELEEALEELEEALEIVEENDSPLTEEIKKLLEEAIELVKKAIEELKE
B19: GBRAP_52_6046 (protein)
chain: MEEEARKLAKELLELVLEGKEEEARKLAREIAETKNEEEILKIAEELAKLVLEGDKETAEAGIKAAEIMAEELEKAGRDEGLADLILATVYGAAYKRLQK

These binders were tested against GABARAP, O95166 (assay: median log2 fold change of GCK-ALFA target abundance (FLAG IP / Myc IP barcode read proportion) (log2 ratio); each designed protein is fused to an ALFA-tag nanobody in HEK293 cells to bring the named protein to FLAG-tagged glucokinase (GCK); Myc marks an untargeted standard; higher = target protein stabilised (more abundant)). Conditions: target protein: 3xFLAG-MCP-GCK-ALFA reporter; HEK293 landing pad (RPLP).
In short: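 An ALFA-nanobody-fused binder library was recombined into HEK293 landing-pad cells and induced with 2 μg mL^−1 doxycycline. Cells were transfected with a plasmid expressing a FLAG-tagged target and a Myc-tagged standard. After 48 h, lysates underwent anti-FLAG and anti-Myc immunoprecipitation, and circular RNA barcodes were reverse transcribed, amplified and sequenced. Target abundance is the per-binder median log2 ratio of FLAG to Myc barcode read proportions. Barcodes needed ≥10^−7 proportion in both replicates, binders ≥3 barcodes per replicate, and a 10^−6 pseudocount was added; the two replicates were pooled.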

Chain of GABARAP, O95166 (O95166 whole entry, the tested form may be a part): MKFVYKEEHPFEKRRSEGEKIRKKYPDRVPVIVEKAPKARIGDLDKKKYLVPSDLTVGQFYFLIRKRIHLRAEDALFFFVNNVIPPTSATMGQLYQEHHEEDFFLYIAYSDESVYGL

First: B1
Second: B2
The “median log2 fold change” value of the first is higher: 0.184 for the first, -0.0498 for the second.

Going from B3 to B4, the “median log2 fold change” value falls from 0.161 to -0.0441.

Going from B5 to B6, the “median log2 fold change” value falls from -0.159 to -0.882.

First: B7
Second: B8
The “median log2 fold change” value of the first is higher: 0.207 for the first, -0.00271 for the second.

Going from B9 to B10, the “median log2 fold change” value falls from 0.0176 to -0.742.

B11 and B12 are within 0.2 log units of each other in “median log2 fold change” value: 0.0811 for the first, 0.0301 for the second.

First: B13
Second: B14
The “median log2 fold change” value of the first is higher: -0.254 for the first, -0.698 for the second.

B15 and B16 are within 0.2 log units of each other in “median log2 fold change” value: -0.242 for the first, -0.203 for the second.

Going from B17 to B18, the “median log2 fold change” value falls from -0.128 to -1.21.

With B19 the “median log2 fold change” value was -0.00871.
